The subject of one assay is Klebsiella pneumoniae. As to conditions: Concentration 20 uM; ASSAY_TEST Inhibition of Bacterial Growth; detection method Absorption (OD600); MEDIA CAMHB; plate type 384well; NBS; CORNING #3640; time 18 hr.
The next assay deals with Candida albicans. As to conditions: 20 µM.
Another assay relates to Cryptococcus neoformans. As to conditions: Concentration 20 uM; ASSAY_TEST Inhibition of Fungal Growth; detection method Resazurin; Absorption (OD600-OD570); plate type 384well; NBS; CORNING #3640.

Entries with a potency or affinity are not part of this list.

With `O=C(Nc1cccc(-c2ccc(NCCCN3CCCC3)nc2)c1)c1ccccc1`, the Inhibition (commonly the drop in the measured response relative to a control, in per cent) with Klebsiella pneumoniae was 8.2%; in the assay with Candida albicans it was 3.22%; with Cryptococcus neoformans it was 16.14%.

Regarding `CN1CCCN(C(c2ccccc2)c2ccc(Cl)cc2)CC1` (stereo not drawn) [HOMOCHLORCYCLIZINE], the Inhibition was 10.44% in the assay on Klebsiella pneumoniae, 2.84% in the assay with Candida albicans and -6.27% in the assay on Cryptococcus neoformans.

For the molecule `CCc1ccc(C(NCc2nc(N)nc(N(C)C)n2)C(C)C)cc1` (stereo not drawn), the Inhibition was -6.55% in the assay on Klebsiella pneumoniae, 5.01% in the assay with Candida albicans and -4.27% in the assay on Cryptococcus neoformans.

Consider `Cc1ccc(S(=O)(=O)Nc2ccc(CN3CCN(C(=O)c4cccc(C#N)c4)CC3)cc2)cc1`, for which the Inhibition with Klebsiella pneumoniae was 10.93%; in the assay with Candida albicans, -0.01%; in the assay with Cryptococcus neoformans it was -7.61%.

Take `CCOc1ccc(-c2nc(CNCCc3ccc(F)cc3)cs2)cc1`: the figures for the Inhibition in the assay on Klebsiella pneumoniae, in the assay with Candida albicans and with Cryptococcus neoformans were 12.06%, 7.53% and -5.87%, respectively.

Turning to `C[C@]1(O)C[C@@H](c2nc(-c3ccc4ccc(-c5ccccc5)nc4c3)c3c(N)nccn32)C1` [LINSITINIB], the Inhibition in the assay with Klebsiella pneumoniae is 12.51%; in the assay on Candida albicans, 8.51%; with Cryptococcus neoformans, -8.41%.

In the case of `O=C(Nc1ccnc(-c2cccnc2)n1)c1cc(C(F)(F)F)cc(C(F)(F)F)c1`, the Inhibition in the assay on Klebsiella pneumoniae is 14.57%; in the assay with Candida albicans it was 1.91%; in the assay with Cryptococcus neoformans, -5.46%.

Turning to `O=C(Nc1cnc2ccccc2c1)c1cccc(-n2cnnn2)c1`, the Inhibition in the assay with Klebsiella pneumoniae is 8.59%; with Candida albicans, 4.47%; in the assay on Cryptococcus neoformans it was -9.7%.

As to `CC(C)n1nc(-c2cc3c(Cl)cccc3[nH]2)c2c(N)ncnc21`, the figures for the Inhibition in the assay on Klebsiella pneumoniae, in the assay with Candida albicans and in the assay on Cryptococcus neoformans were 6.59%, 5.11% and -4.09%, respectively.

In the case of `CC1CS(=O)(=O)CCN1/N=C/c1ccc([N+](=O)[O-])o1` (stereo not drawn) [NIFURTIMOX], the Inhibition is 15.43% in the assay with Klebsiella pneumoniae, 4.12% in the assay with Candida albicans and 5.99% in the assay on Cryptococcus neoformans.

For `CN(C)c1cc(NC(=O)Nc2ccccc2)c2ccccc2n1`, the Inhibition in the assay with Klebsiella pneumoniae is -9.89%; in the assay with Candida albicans it was 5.61%; with Cryptococcus neoformans, -2.57%.

The values above are taken from ChEMBL document CHEMBL4513149, “CO-ADD screening of MMV (CH) - MMV compounds” (2021).
